The record followed here is PubChem BioAssay AID1578 (Sanford-Burnham Center for Chemical Genomics, 2009).

Molecules are shown by their SMILES. About 3,000 (1%) of roughly 290,000 compounds were called active. Rule as the data show it: active = inhibition mostly above about 36% (no sharp cut-off); inactive = mostly below about 34%. The sample as a whole holds a higher share of actives than the screen did.

This experiment is described as follows: NOD1 signaling inhibitors, primary screen, cell-based, luminescence, uHTS (AID 1578).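 Also: HEK-293T reporter cells stimulated with the NOD1 agonist gamma-tri-DAP.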 To be noted: NOD1-driven NF-kB luciferase reporter cells, at 4 µM, stronger effect = higher value.
With `Cc1ccc(NC(=O)c2ccccc2N(C)S(=O)(=O)c2ccccc2)c(C)c1`, the inhibition is -8.8% (inactive).

On to `O=C(/C=C/c1ccc([N+](=O)[O-])cc1)Nc1ncc([N+](=O)[O-])s1`, for which the inhibition is 54.9% (active).

For the molecule `CCNC(=O)Cc1c(OC)ccc2cc(Br)ccc12`, the inhibition was -58.1% (inactive).

For the molecule `COc1ccc(CN2CCC(n3nccc3NC(=O)c3ccc4c(c3)OCO4)CC2)cc1C`, the inhibition was -12.5% (inactive).

Consider `CCN1CCN(Cc2ccc(NC(=O)c3cc(NC(=O)C(=O)c4c[nH]c5ccccc45)cc(OC)c3)cc2C(F)(F)F)CC1`, for which the inhibition was -3.5% (inactive).

For `COc1ccc([N+](=O)[O-])cc1N(CC(=O)NCC1CCCO1)S(C)(=O)=O` (centres undefined), the inhibition is -19.1% (inactive).

For the molecule `CN(c1ccccc1)S(=O)(=O)c1ccc(Cl)c(C(=O)Nc2ccc(N3CCOCC3)cc2)c1`, the inhibition is -13% (inactive).

Turning to `Fc1ccc(-c2cnn3c(-c4cccs4)ccnc23)cc1`, the inhibition is -29% (inactive).

As to `Cc1noc(C)c1COC(=O)[C@@H](NC(=O)c1ccccc1Cl)C(C)C`, the inhibition was -17.3% (inactive).

For the molecule `CCOC(=O)C1CCN(C(=O)CN(c2cc(Cl)ccc2OC)S(=O)(=O)c2ccccc2)CC1`, the inhibition is -33.5% (inactive).

As for `O=[N+]([O-])c1cccc(/C=C/c2nc[nH]c2[N+](=O)[O-])c1`, the inhibition was -10.5% (inactive).

Consider `Cc1nnc(SCC(=O)O)s1`, for which the inhibition was -10.4% (inactive).

As to `COc1ccc(NC(=O)NCc2ccco2)cc1OC`, the inhibition was -24.4% (inactive).

On to `CCOn1c(-n2nc(C)cc2C)nc2ccccc2c1=O`, for which the inhibition is 0.7% (inactive).

Take `O=C1CSC(c2ccccc2F)N1CCN1CCCCC1` (centres undefined): the inhibition is -19% (inactive).

With `Cc1ccc(-n2c(SCC(=O)Nc3ncc(Cl)cc3Cl)nc3ccccc32)cc1`, the inhibition is 59.3% (inactive).

For the molecule `Cc1ccc(OS(=O)(=O)c2c(C)nn(C)c2Cl)c(C)c1`, the inhibition is -19.4% (inactive).

On to `O=C(Nc1ccc(S(=O)(=O)N2CCCCCC2)cc1)c1ccc(Br)o1`, for which the inhibition was 26.1% (inactive).

With `CCOC(=O)c1[nH]cnc1C(=O)Nc1ccc([N+](=O)[O-])cc1`, the inhibition was -7.2% (inactive).

As to `CC(C)(C)S(=O)(=O)/C(C#N)=N/Nc1ccc(C#N)cc1`, the inhibition is -38.5% (inactive).

As to `Nc1cccc(C(=O)OCC(=O)Nc2cccc3c2C(=O)c2ccccc2C3=O)c1`, the inhibition was -3.2% (inactive).

Take `COc1ccc(OC)c2sc(NC(=O)c3ccc(S(=O)(=O)N(C)C)cc3)nc12`: the inhibition was -12.2% (inactive).

As to `COc1cc(OC)c(OC)cc1/C=C1\CCC(C2CCCC2)C1=O` (centres undefined), the inhibition is -28.9% (inactive).

As to `CCN(CC)CCCNC(=O)C1c2ccccc2C(=O)N(CCOC)C1c1ccc(F)cc1` (centres undefined), the inhibition is -40.8% (inactive).

In the case of `Cc1ccc(CN(C)C(=O)CCc2c[nH]c3ccccc23)o1`, the inhibition was -18.4% (inactive).

Turning to `CCn1nc(NC(=O)c2cccnc2)c2cc3cccc(C)c3nc21`, the inhibition is -11.6% (inactive).

`COc1ccc(C(C(=O)NC2CCCC2)N(C(=O)c2ccoc2C)c2ccc(C)cc2)cc1` (centres undefined): the inhibition was -10.4% (inactive).

With `O=C(COC(=O)/C=C/C(=O)N1CCN(c2ccccc2)CC1)NC(c1ccccc1)c1ccccc1`, the inhibition was 76.2% (active).

As to `CCOc1ccc(OCC)c(NC(=O)CN2CCN(c3cccc(C)c3)C(C)C2)c1` (centres undefined), the inhibition is 29.9% (inactive).

`Cc1ccc(NC(=S)N(Cc2ccc(Br)cc2)Cc2ccc(C(=O)O)cc2)cc1C`: the inhibition is -22.8% (inactive).

Turning to `CC1Cc2ccccc2N1C(=O)CN1CCC(n2nnc3cc(C(F)(F)F)ccc32)CC1` (centres undefined), the inhibition is 23.9% (inactive).

Take `O=C(CSc1nnc(C2COc3ccccc3O2)o1)N1CCN(c2ccccc2)CC1` (centres undefined): the inhibition is -24.7% (inactive).

With `C=CCn1c(Sc2nnc(C)s2)nc2c1c(=O)[nH]c(=O)n2C`, the inhibition was -4.6% (inactive).

In the case of `c1ccc(CN=C2NN=C(c3cc4ccccc4o3)CS2)cc1`, the inhibition was -43% (inactive).

For the molecule `CCOc1cc(CNc2ccccc2)cc(Br)c1OCC(=O)NC(C)(C)C`, the inhibition was 4.8% (inactive).

As to `COc1cc(OC)cc(C(=O)N2CCC3(CC2)NCCc2[nH]cnc23)c1`, the inhibition was -20.2% (inactive).

`COc1ccc(/C=C2\CCC/C(=C\c3ccc(OC)c(OC)c3OC)C2=O)c(OC)c1OC`: the inhibition is -1% (inactive).

For the molecule `Clc1cccc(Nc2ncnc3ccc(Br)cc23)c1`, the inhibition was 11.7% (inactive).

`CC12C(=O)N(c3ccc(C(=O)N4CCOCC4)cc3)C(=O)C1C1c3ccccc3C2c2ccccc21` (centres undefined): the inhibition is -20.5% (inactive).

Regarding `CC/C(C)=N\N=C\c1c(O)n(CC)c2cc(C3=NNC(=O)CC3)ccc12`, the inhibition is -29.5% (inactive).

On to `O=C(NCc1ccccc1)c1cnsn1`, for which the inhibition was -16.6% (inactive).

`Cc1cc(=O)n(C)c2ccc(S(=O)(=O)N3CCOCC3)cc12`: the inhibition is -9% (inactive).

On to `CCOC(=O)NC(=O)/C(C#N)=N\Nc1cccc(OC)c1`, for which the inhibition is -43% (inactive).

In the case of `COc1ccc(/C=N/Nc2nncn2N)cc1Br`, the inhibition was -19.1% (inactive).

As to `CCn1cc(C(=O)O)c(=O)c2cc(F)c(N3CCN(C(=S)NC(=O)c4ccccc4Br)CC3)cc21`, the inhibition is -0.8% (inactive).

Take `OCCN(CC#CCC(O)(c1ccccc1)C1CCCC1)CCO` (centres undefined): the inhibition is -2% (inactive).

Consider `Cc1ccc(S(=O)(=O)C(CCC(=O)c2ccc(Cl)cc2)C(N)=O)cc1` (centres undefined), for which the inhibition was 9.7% (inactive).

Consider `CC(=O)c1ccccc1N(C(=O)c1ccco1)C(C(=O)NC1CCCC1)c1ccc(C)cc1` (centres undefined), for which the inhibition was -11.2% (inactive).

With `CC(C)(C)c1cc(CN2CCC(O)CC2)cc(C(C)(C)C)c1O`, the inhibition was 36.7% (inactive).

As to `CC(c1ccon1)N(C)Cc1c(C(=O)N(C)Cc2ccccc2)nc2ccccn12` (centres undefined), the inhibition is -38.7% (inactive).

Take `C=CCn1c2ccccc2c2nnc(SCCN3CCCCC3)nc21`: the inhibition was 33.2% (inactive).

With `Cc1ccc2occ(/C=N/NC(=O)c3ccccc3C)c(=O)c2c1`, the inhibition is 49% (active).

On to `COc1ccc([N+](=O)[O-])cc1Nc1ncnc2ccccc12`, for which the inhibition was -1.9% (inactive).

On to `Cc1nc(N2CCN(c3ccccn3)CC2)c2c(C)c(C(=O)Nc3c(F)cc(F)cc3Br)sc2n1`, for which the inhibition was -28.6% (inactive).

Turning to `COc1ccccc1CNC(=O)Cn1nnnc1CN(C)C(C)C`, the inhibition was -103% (inactive).

As to `COCc1cc(Sc2ccc(Cl)cc2)nc(C)n1`, the inhibition is -2.4% (inactive).

As to `Cc1cc(C(=O)COC(=O)c2ccc3c(c2)OCO3)c(C)n1Cc1cccs1`, the inhibition was -27.2% (inactive).

Take `O=C(Nc1ccc(S(=O)(=O)N2CCCC2)cc1)c1cc(=O)c2ccccc2o1`: the inhibition is -3.6% (inactive).

As to `Cc1ccc(NC(=O)c2cncc(Br)c2)c(O)c1`, the inhibition is 66% (active).

Regarding `Cc1ccc(C(=O)Nc2nc(-c3ccccc3)c(-c3ccccc3)o2)cc1`, the inhibition was 35.6% (inactive).

Regarding `Cc1ccc(CNC(=O)C2CCCN(S(=O)(=O)c3c(C)[nH]c(=O)[nH]c3=O)C2)cc1` (centres undefined), the inhibition was -3.9% (inactive).

For `CCCCCCCCSc1nnc(/N=C/N(C)C)s1`, the inhibition is -11.4% (inactive).

With `CSC1=NSC2=NC(=O)/C(=C\c3cccs3)C(=N)N12`, the inhibition was -30% (inactive).

In the case of `CC(Oc1ccc(Cl)cc1Cl)C(=O)NC(=S)N1CCc2ccccc21` (centres undefined), the inhibition was 102% (active).

Take `CC(C)c1cccc(C(C)C)c1NC(=O)c1ccccc1`: the inhibition was -17.6% (inactive).

As to `COc1cc2c3nnc(-c4ccc(F)cc4)c-3cn(Cc3ccc(F)cc3)c2cc1OC`, the inhibition was 108% (active).

For the molecule `COc1cccc(NC(=O)Nc2nc(SC)ns2)c1`, the inhibition is -38% (inactive).

As to `CC1=Cc2ccccc2C(C#N)N1C(=O)c1ccccc1` (centres undefined), the inhibition was 31.4% (inactive).

Take `Cc1ccc(SCC(=O)NC2CCCCCC2)cc1`: the inhibition is -50.8% (inactive).

For the molecule `CCN(CC)S(=O)(=O)c1ccc(NS(=O)(=O)c2ccc3oc(=O)[nH]c3c2)cc1`, the inhibition is 22.1% (inactive).

On to `COc1ccc2c(c1)sc1nc(-c3ccccc3)cn12`, for which the inhibition was 34.4% (active).

Turning to `CN(C)S(=O)(=O)c1ccc(Cl)c(NC(=O)COC(=O)CN2C(=O)C3CCCCC3C2=O)c1` (centres undefined), the inhibition was -45.6% (inactive).

Regarding `COc1ccc(C(=O)Nc2ccc3c(c2)C(=O)N(C)C3=O)cc1OC`, the inhibition is -3.5% (inactive).

On to `CN(C)c1ccc(/C=C/c2ccc3c4ccccc4ccc3[n+]2-c2ccccc2)cc1`, for which the inhibition is 71.6% (active).

`O=S(=O)(Nc1cccc(-c2cn3cccnc3n2)c1)c1ccc(F)cc1`: the inhibition is -1.4% (inactive).

Turning to `COc1ccc(OC)c(NC(=O)CNC(=O)Cn2ccc3ccccc3c2=O)c1`, the inhibition was -4% (inactive).

Take `CCOC(=O)c1[nH]ncc1CN1CCCC(C(=O)c2ccc(C(C)(C)C)cc2)C1` (centres undefined): the inhibition was -29.3% (inactive).

Turning to `CCn1c(CNC(=O)Cc2ccc(OC)cc2)nnc1SCC(=O)Nc1nccs1`, the inhibition was -10.4% (inactive).

Consider `O=c1cnc2ccccc2n1Cc1ccc(Br)cc1`, for which the inhibition was -18.3% (inactive).

In the case of `CCN(CC)Cc1c(C(=O)N/N=C/c2ccc(OCc3ccccc3C)cc2)nnn1-c1nonc1N`, the inhibition was -6.7% (inactive).

`Cc1ccc(C(=O)/C=C/c2ccccc2)o1`: the inhibition was -0.9% (inactive).

In the case of `C/C(=N\NC(=O)C1(C)CC1(Br)Br)c1ccc(NC(=O)c2ccc(C)o2)cc1` (centres undefined), the inhibition is 13.4% (inactive).

Take `C[n+]1cn(/N=C/c2ccccc2)c2ccccc21`: the inhibition was 75.1% (active).

On to `Cc1ccsc1C1C(C#N)=C(N)OC2=C1C(=O)CCC2` (centres undefined), for which the inhibition was -6.1% (inactive).

In the case of `Cc1ccc2c(Cl)c(C(=O)NCc3cccnc3)sc2c1`, the inhibition was 12.2% (inactive).

As for `COc1ccc2cc(CCNC(=O)c3cccc([N+](=O)[O-])c3)c(=O)[nH]c2c1`, the inhibition was 45.6% (active).

For `CNS(=O)(=O)c1cc(N(C)S(=O)(=O)c2ccc(C)cc2)c(C)cc1C`, the inhibition is -1.6% (inactive).

In the case of `COc1cc(/C=C2/C(=O)NN(c3ccc(F)cc3)C2=O)cc(Cl)c1O`, the inhibition was 12.2% (inactive).

Regarding `CCC(C)Oc1cc(-c2ccnc(Nc3cccc(Cl)c3)n2)ccn1` (centres undefined), the inhibition is 47% (active).

On to `CCN1C(=O)N(S(=O)(=O)C(F)(F)F)[C@@H](c2ccccc2)C(C(=O)OC)=C1C`, for which the inhibition is 0.6% (inactive).

For the molecule `CCOC(=O)CC1C(=O)NCCN1c1nc2c(C)cccn2c(=O)c1/C=C1\SC(=S)N(C(C)CC)C1=O` (centres undefined), the inhibition was 35.4% (active).

Regarding `COc1ccc(C(C)(C)C)cc1NC(=O)CCNC(=O)c1ccco1`, the inhibition was -35.1% (inactive).

On to `CC(C)(C)c1ccc(Oc2ccc(N)cc2)cc1`, for which the inhibition is 82% (active).

On to `CC(C)OC1(c2ccccc2)OC(=O)c2ccccc21` (centres undefined), for which the inhibition is 13.3% (inactive).

As for `Cc1[nH]c2ccccc2c1C(=O)C(=O)NCc1cccs1`, the inhibition was -20.5% (inactive).

In the case of `COc1ccccc1NC(=S)NCCc1c[nH]c2ccccc12`, the inhibition was 86% (active).

On to `COCC1CCN(C(=O)c2cc(COc3ccccc3SC)on2)C1` (centres undefined), for which the inhibition was -17.6% (inactive).

For `O=C(CCN1C(=O)c2ccccc2C1=O)N1CCOCC1`, the inhibition is -25.4% (inactive).

As for `COC(=O)NC(=C(Cl)Cl)S(=O)(=O)c1ccccc1`, the inhibition was 74.9% (active).
